From PubChem BioAssay
An excerpt weighted towards active compounds, which were near 10% of everything screened.
G9a inh – blocks human histone lysine methyltransferase G9a. AID 504332. G9a H3K9 monomethylation, AlphaScreen, 2 h. 8.8% of 350,000 active. Potency, µM (top dose mostly 102 µM), for inactives: at the highest dose activity, negative = inhibition, actives largely listed as inhibitors. Q96KQ7; also: potency is read from the fitted curve at half-maximal effect; nearly all actives have a fitted effect of over 75% in size
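Compounds were preincubated with 20 nM G9a for 15 min, after which biotinylated H3K9 peptide (500 nM) and SAM (20 uM) started a 2 h room-temperature reaction. Monomethylated product was quantified by antibody-based AlphaScreen chemiluminescence.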
MmCpn inh – inhibitors of Methanococcus maripaludis chaperonin TRiC (MmCpn); purified Mm-Cpn ATPase, ADP Transcreener TR-FRET; Potency, µM (top dose mostly 76.9 µM), without a hit: at the top dose activity, negative = inhibition, most hits filed as inhibitors; 0.031% of 330,000 active; also: potency is read from the fitted curve at half-maximal effect; nearly all actives have a fitted effect of over 80% in size
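Quantitative HTS used 25 nM Mm-CPN and 10 uM ATP in magnesium/KCl Tris buffer, pH 7.4, with 1 mM DTT. Hydrolysis ran 30 min at 37°C; ADP was read by HTRF.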
CCT modulator – cytosolic chaperonin activity modulation | purified chaperonin ATPase assay, HTRF ADP detection, 30 min | 0.3% of 360,000 active | activity change, % (concentration not given with the values), hits read low; in the data active = activity change below about -30%
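TRiC at 40 or 20 nM final (batch-dependent) in 30 mM Tris pH 7.4, 100 mM KCl, 5 mM MgCl2, 1 mM DTT, with compound at single 76 uM and 10 uM ATP, 30 min at 37 deg C. ADP detected by HTRF Transcreener, 665/615 ratio.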
Sfp inh – Sfp phosphopantetheinyl transferase inhibition; Q9F4F7; Biochemical Sfp PPTase activity, qHTS; Potency, µM, for inactives: largest response in the series, negative = inhibition, actives largely listed as inhibitors; 3.5% of 310,000 active; AID 1490;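 also: the enzyme is Sfp with the accession as filed and its product quenches rhodamine fluorescence; potency is read from the fitted curve at half-maximal effect; 0% = enzyme reaction without inhibitor and -100% = no enzyme wells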
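Compounds were incubated with enzyme (final 15 nM) for 15 min at room temperature before substrate addition started the reaction. Fluorescence at 525 nm excitation, 598 nm emission was recorded immediately and after 30 minutes.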
VDR inhibitor – vitamin D3 receptor (human) inhibition; 0.93% of 400,000 active; Potency, µM, for inactives: max response, negative = inhibition, hits mostly inhibitors; P11473; VDR-SRC2-3 peptide fluorescence polarization, 2 h; also: potency is read from the fitted curve at half-maximal effect
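Signal is fluorescence polarization, reporting how far test compounds block the interaction of VDR with the SRC2-3 coregulator peptide after a 2 h room-temperature incubation.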
PLK1 PBD block – PLK1 (human) polo-box domain binding inhibition | P53350 | Plk1 PBD binding of FITC phosphopeptide, fluorescence polarization | Potency, µM, for inactives: max response, negative = inhibition, actives largely listed as inhibitors | 2.8% of 360,000 active; also: potency is read from the fitted curve at half-maximal effect; series mostly up to about 57 µM; nearly all actives have a fitted effect of over 65% in size
Target sequence (P53350 whole entry, looked up, the tested form may be a part): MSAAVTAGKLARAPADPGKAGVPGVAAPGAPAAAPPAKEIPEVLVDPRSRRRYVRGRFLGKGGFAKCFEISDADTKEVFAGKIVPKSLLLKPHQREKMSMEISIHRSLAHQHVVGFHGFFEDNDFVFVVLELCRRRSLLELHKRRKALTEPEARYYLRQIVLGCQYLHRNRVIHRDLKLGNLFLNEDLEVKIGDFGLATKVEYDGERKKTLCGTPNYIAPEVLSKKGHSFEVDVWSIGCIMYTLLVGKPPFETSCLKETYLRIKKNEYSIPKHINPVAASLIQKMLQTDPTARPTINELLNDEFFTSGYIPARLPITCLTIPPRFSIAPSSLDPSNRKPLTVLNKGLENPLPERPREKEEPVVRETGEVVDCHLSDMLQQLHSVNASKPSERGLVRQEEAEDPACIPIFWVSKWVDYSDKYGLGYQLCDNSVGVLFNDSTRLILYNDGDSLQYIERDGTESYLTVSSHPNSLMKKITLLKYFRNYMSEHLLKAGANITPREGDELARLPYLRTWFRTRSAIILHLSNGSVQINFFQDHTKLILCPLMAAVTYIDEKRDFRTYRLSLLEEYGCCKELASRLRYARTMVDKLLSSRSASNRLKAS
* hit, by the source's call; ? = inconclusive; · = no result given; [ ] = another dose, or the depositor's remark. Unless noted, calls follow the shape of the dose curve; as a rule, active = well fitted curve in the direction sought with a large enough effect; inconclusive = small, poorly fitted or top-dose-only effect, or another doubt; inactive = no such curve, though single readings can be large; an effect the other way counts as inactive or inconclusive. Unless noted, % is scaled to controls: 0 for no effect and ±100 for the full control effect.

SMILES	G9a inh	MmCpn inh	CCT modulator	Sfp inh	VDR inhibitor	PLK1 PBD block
CC(=O)Oc1ccc(N2C(=O)C3C(C2=O)C(C(=O)c2ccc(Cl)cc2)N2CCCC32)cc1 (configuration not stated)	-112%[12.7 µM]	-4%	-1	-1%	-5%	24µM*
COC(=O)c1ccc(CC(=O)c2ccc(O)cc2O)o1	22µM*	-1%	-2	-30%	7%	5%
NC(Cc1ccc2nsnc2c1)C(=O)O (configuration not stated)	·	·	-2	·	56%	1%
COc1ccccc1OCCCOc1cccc(/C=C2\SC(=O)NC2=O)c1	-1%[0.501 µM]	1%	-3	?	?	21µM*
O=[N+]([O-])c1cc(S(=O)(=O)N2CCOCC2)ccc1N1CCNCC1	50µM*	-3%	3	·	-12%	-8%
O=C(Nc1sc2c(c1C(=O)NCc1ccccc1)CCCC2)c1cc(=O)c2cc(Cl)ccc2o1	-43%[59 µM]	·	·	·	-4%	·
C=CCNc1sc(C(=O)c2cccs2)c(N)c1C#N	13µM*	-11%	-2	6%	10%	-9%
C=CCn1c(SCC(=O)c2ccc(Br)cc2)nnc1C(CC(C)C)NC(=O)c1cccs1 (configuration not stated)	50µM*	2%	2	0%	?	-6%
COc1ccc(-c2cc(-c3n[nH]c(=S)n3-c3ccccc3Cl)[nH]n2)cc1	7.9µM*	0%	1	10%	5%	-14%
CC(C)C(=O)NC(c1ccco1)c1ccc2cccnc2c1O (configuration not stated)	6%[59 µM]	0%	-2	8%	5%	-5%
Cc1ccc(CNC(=O)CSc2ccsc2[N+](=O)[O-])cc1	?	-1%	-1	5%	-6%	-18%
CC1(C)CC(=O)C(C=NCCN2CCN(C(=O)NC34CC5CC(CC(C5)C3)C4)CC2)=C(O)C1	50µM*	-10%	-1	8%	11%	-7%
COC(=O)[C@@]1(Cc2ccccc2)C=C[C@@H](C)N1C(=O)c1ccccc1	·	·	·	5%	·	·
CCOC(=O)C1CCCN(c2c(NCCCN(CC)c3cccc(C)c3)c(=O)c2=O)C1 (configuration not stated)	?	-1%	-7	3%	-14%	24µM*
Cc1onc(-c2ccccc2)c1C(=O)N/N=C/c1c[nH]c2ccccc12	-28%	-2%	1	-9%	3%	24µM*
c1ccc(Cn2c(SCCN3CCOCC3)nnc2-c2cccnc2)cc1	10µM*	0%	-1	-28%	-13%	-1%
O=C(CSc1ccccc1C(=O)NCc1ccccc1)NC1CCCCCCC1	10µM*	1%	-6	-17%	-1%	-7%
CCOC(=O)c1cccc(NS(=O)(=O)c2ccc3[nH]c4c(c3c2)CCCC4)c1	14µM*	·	·	·	-1%	·
Cc1cc(NC(=O)CN2CCN(C)CC2)no1	13µM*	-2%	1	-23%	?	12µM*
Cc1c(-c2ccccc2)n(-c2ccc(Cl)cc2)c2nc3c(c(=O)n(C)c(=O)n3C)n12	7%[59 µM]	·	·	·	11%	·
O=C(NC(c1ccccc1)c1ccccc1)c1ccc(=O)[nH]n1	0%	0%	-1	3%	-17%	24µM*
O=C(Nc1cccc(C(=O)OCc2cc(=O)n3ccsc3n2)c1)c1ccc(F)cc1	4%[59 µM]	·	·	·	19%	·
CN(CCOc1ccccc1)CC(=O)Nc1ccc(S(=O)(=O)N2CCCC2)cc1	·	0%	2	56µM*	-15%	-1%
CCOC(=O)c1sc(NC(=O)c2nc(SCC)ncc2Cl)c(C(=O)OCC)c1C	7%[59 µM]	·	·	·	10%	·
Cc1nc(S/C(=C/c2ccc(-c3cccc(Cl)c3)o2)C(=O)O)n[nH]1	21%[59 µM]	2%	-4	45µM*	-4%	-19%
SMILES	G9a inh	MmCpn inh	CCT modulator	Sfp inh	VDR inhibitor	PLK1 PBD block
Cc1ccc(C(=O)CSc2nc(C)cc(C)c2C(=O)Nc2cccc(C)c2)cc1	-33%[59 µM]	·	·	·	-7%	·
CCN1CCN(c2nnc(-n3cccc3C(=O)NCc3ccccc3OC)s2)CC1	-36%[59 µM]	·	·	·	8%	·
Nc1ccc(O)cc1C(=O)OCC(=O)C12CC3CC(CC(C3)C1)C2	32µM*	-4%	-1	-1%	6%	-17%
Cc1ccc(C)c(NC(=O)CN2C(=O)c3cccnc3Oc3ccc(C)cc32)c1	-47%[59 µM]	·	·	·	-7%	·
Cc1ccc2cc3cc(C(=O)N4CCN(c5ccc(Cl)cc5)CC4)oc3nc2c1	-4%[59 µM]	·	·	·	-14%	·
COc1cc(C(=O)Nc2ccncc2)cc(OC)c1OC	-12%	-3%	-5	8%	-4%	-3%
O=C(NCCCc1ccccc1)c1nn(-c2ccccc2F)nc1CO	-21%[59 µM]	·	·	·	10%	·
CC(C)c1ccc(Nc2c(-c3ccccn3)nc3ccccn23)cc1	?	·	·	·	-6%	·
CCC1CN2CCC1CC2[C@@H](NC(=S)Nc1cc(C(F)(F)F)cc(C(F)(F)F)c1)c1cccc2ccc(OC)cc12 (some centres not stated)	·	·	·	?	-12%	·
O=C1O/C(=C/c2ccccc2)c2ccccc21	18%[59 µM]	4%	0	-10%	4%	7%
Oc1c(C(c2ccc(Cl)cc2)N2CCC3(CC2)OCCO3)sc2nc(-c3ccco3)nn12 (configuration not stated)	-48%[59 µM]	·	·	·	21%	·
O=C1CC(Nc2ccc(N3CCOCC3)cc2)C(=O)N1c1cccc(C(F)(F)F)c1 (configuration not stated)	14µM*	-7%	-3	?	-30%	-15%
CCN(CC)CCC(c1cc(OC)c(OC)c(OC)c1)c1c(OC)cc(OC)c2c1OC(=O)CC2c1ccc(N(C)C)cc1 (configuration not stated)	·	·	·	4%	-14%	·
CCCc1cc(=O)n2c(C(=O)Nc3ccc(OCC)cc3)c(C(=O)Nc3ccc(C)cc3)sc2n1	?	·	·	·	8%	·
COc1ccc(N=NC2=C(O)CC(C)(C)CC2=O)cc1	·	-18%	-1	5%	9%	-12%
Cc1ccc2c(C(=O)CN3CCSCC3)c(C)[nH]c2c1	10%[12.7 µM]	1%	1	7%	-22%	19µM*
CCCCCC(=O)/C=C/[C@@H]1[C@@H](C/C=C\CCCC(=O)O)[C@@H](O)C[C@H]1O	·	·	·	-4%	0%	·
S=C1NC2(CCCCC2)NN1c1ccccc1	14µM*	1%	0	-61%	-5%	-2%
